PubChem BioAssay AID1159580 (chemical genetic matrix, 2015)
In all, about 5,500 compounds went through this assay and about 2,000 (36%) were called active. Inconclusive results (about 18%) are left out. Cut-off read from the data, not from the text of the source: active = normalized growth mostly below about 0.91 (no sharp cut-off); inconclusive = no clear call, values can overlap the other calls; inactive = mostly above about 0.92. This is one part of the list.

Assay: chemical genetic growth profiling, strain panel (AID 1159580);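 note: tested at 20 µM; growth read once vehicle control cultures reached saturation at 30 °C; 1 = growth at the plate median or of vehicle wells; lower values mean less growth of the strain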
Conditions: growth OD

Measured: normalized growth

CCC(C)C(=O)c1c(O)c(C)c2oc3c(C)c(O)c(C(=O)C(C)CC)c(O)c3c2c1O (stereo not drawn)
active: S. cerevisiae deletion strains, locus YDL185W, strain tfp1, hits give low values 0.895 | S. cerevisiae deletion strains, locus YDR137W, strain rgp1, hits give low values 0.813 | S. cerevisiae deletion strains, locus YGL086W, strain mad1, hits give low values 1.12 [resistant] | S. cerevisiae deletion strains, locus YJL187C, strain SWE1 (second series), hits give low values 0.767 | S. cerevisiae deletion strains, locus YKL085W, strain MDH1 (second series), hits give low values 1.11 [resistant] | S. cerevisiae deletion strains, locus YKL085W, strain MDH1, hits give low values 1.11 [resistant] | S. cerevisiae deletion strains, locus YLR039C, strain RIC1, hits give low values 0.674 | S. cerevisiae deletion strains, locus YLR058C, strain SHM2, hits give low values 0.866
inactive: S. cerevisiae deletion strains, locus YAL021C, strain ccr4, hits give low values 0.972 | S. cerevisiae deletion strains, locus YAL026C, strain drs2, hits give low values 0.982 | S. cerevisiae deletion strains, locus YAL030W, strain snc1, hits give low values 0.983 | S. cerevisiae deletion strains, locus YBL061C, strain skt5, hits give low values 0.98 | S. cerevisiae deletion strains, locus YBR009C, strain hhf1, hits give low values 0.977 | S. cerevisiae deletion strains, locus YBR021W, strain FUR4, hits give low values 1.05 | S. cerevisiae deletion strains, locus YBR023C, strain chs3, hits give low values 0.971 | S. cerevisiae deletion strains, locus YBR171W, strain sec66, hits give low values 0.995 | S. cerevisiae deletion strains, locus YBR229C, strain ROT2, hits give low values 0.996 | S. cerevisiae deletion strains, locus YBR231C, strain swc5, hits give low values 0.925 | S. cerevisiae deletion strains, locus YBR279W, strain paf1, hits give low values 0.988 | S. cerevisiae deletion strains, locus YCL011C, strain gbp2, hits give low values 0.98 | S. cerevisiae deletion strains, locus YCL016C, strain dcc1, hits give low values 0.973 | S. cerevisiae deletion strains, locus YCL029C, strain bik1, hits give low values 0.943 | S. cerevisiae deletion strains, locus YCL069W, strain vba3, hits give low values 1 | S. cerevisiae deletion strains, locus YCR088W, strain abp1, hits give low values 0.997 | S. cerevisiae deletion strains, locus YDL005C, strain med2, hits give low values 0.979 | S. cerevisiae deletion strains, locus YDL035C, strain GPR1, hits give low values 0.953 | S. cerevisiae deletion strains, locus YDL040C, strain nat1, hits give low values 0.994 | S. cerevisiae deletion strains, locus YDL074C, strain BRE1, hits give low values 0.949 | S. cerevisiae deletion strains, locus YDL101C, strain DUN1, hits give low values 0.959 | S. cerevisiae deletion strains, locus YDL134C, strain PPH21, hits give low values 0.977 | S. cerevisiae deletion strains, locus YDL192W, strain arf1, hits give low values 0.976 | S. cerevisiae deletion strains, locus YDR001C, strain nth1, hits give low values 1.01 | S. cerevisiae deletion strains, locus YDR069C, strain doa4, hits give low values 0.919 | S. cerevisiae deletion strains, locus YDR101C, strain arx1, hits give low values 0.987 | S. cerevisiae deletion strains, locus YDR150W, strain NUM1, hits give low values 0.966 | S. cerevisiae deletion strains, locus YDR159W, strain sac3, hits give low values 0.965 | S. cerevisiae deletion strains, locus YDR162C, strain NBP2, hits give low values 0.997 | S. cerevisiae deletion strains, locus YDR195W, strain ref2 0.977 | S. cerevisiae deletion strains, locus YDR297W, strain sur2, hits give low values 0.989 | S. cerevisiae deletion strains, locus YDR318W, strain mcm21, hits give low values 0.967 | S. cerevisiae deletion strains, locus YDR334W, strain swr1, hits give low values 1 | S. cerevisiae deletion strains, locus YDR335W, strain msn5, hits give low values 0.997 | S. cerevisiae deletion strains, locus YDR388W, hits give low values 0.961 | S. cerevisiae deletion strains, locus YDR392W, strain spt3, hits give low values 0.921 | S. cerevisiae deletion strains, locus YDR502C, strain sam2, hits give low values 0.935 | S. cerevisiae deletion strains, locus YEL003W, strain gim4, hits give low values 0.983 | S. cerevisiae deletion strains, locus YEL037C, strain rad23, hits give low values 1.01 | S. cerevisiae deletion strains, locus YEL061C, strain CIN8 (second series), hits give low values 1 | S. cerevisiae deletion strains, locus YEL061C, strain CIN8, hits give low values 0.97 | S. cerevisiae deletion strains, locus YER015W, strain faa2, hits give low values 0.983 | S. cerevisiae deletion strains, locus YER016W, strain bim1, hits give low values 0.996 | S. cerevisiae deletion strains, locus YER110C, hits give low values 0.975 | S. cerevisiae deletion strains, locus YER111C, strain swi4, hits give low values 0.984 | S. cerevisiae deletion strains, locus YER155C, strain BEM2 (second series), hits give low values 0.934 | S. cerevisiae deletion strains, locus YER155C, strain BEM2, hits give low values 1.02 | S. cerevisiae deletion strains, locus YER167W, strain BCK2, hits give low values 0.956 | S. cerevisiae deletion strains, locus YFR010W, strain ubp6, hits give low values 0.978 | S. cerevisiae deletion strains, locus YGL078C, strain dbp3, hits give low values 0.987 | S. cerevisiae deletion strains, locus YGL167C, strain pmr1, hits give low values 1 | S. cerevisiae deletion strains, locus YGL173C, strain kem1, hits give low values 0.97 | S. cerevisiae deletion strains, locus YGL227W, strain vid30, hits give low values 1 | S. cerevisiae deletion strains, locus YGL240W, strain doc1, hits give low values 0.949 | S. cerevisiae deletion strains, locus YGL248W, strain PDE1, hits give low values 0.984 | S. cerevisiae deletion strains, locus YGL253W, strain hxk2, hits give low values 1 | S. cerevisiae deletion strains, locus YGR135W, strain pre9, hits give low values 0.941 | S. cerevisiae deletion strains, locus YGR252W, strain gcn5, hits give low values 1.09 | S. cerevisiae deletion strains, locus YHR013C, strain ard1, hits give low values 0.969 | S. cerevisiae deletion strains, locus YHR027C, strain rpn1, hits give low values 0.998 | S. cerevisiae deletion strains, locus YHR030C, strain SLT2, hits give low values 0.964 | S. cerevisiae deletion strains, locus YHR079C, strain IRE1 (second series), hits give low values 0.979 | S. cerevisiae deletion strains, locus YHR094C, strain hxt1, hits give low values 0.999 | S. cerevisiae deletion strains, locus YHR129C, strain ARP1, hits give low values 0.952 | S. cerevisiae deletion strains, locus YHR142W, strain chs7, hits give low values 1.02 | S. cerevisiae deletion strains, locus YHR200W, strain rpn10, hits give low values 0.988 | S. cerevisiae deletion strains, locus YIL066C, strain RNR3, hits give low values 0.943 | S. cerevisiae deletion strains, locus YIL073C, strain SPO22, hits give low values 1.01 | S. cerevisiae deletion strains, locus YIL125W, strain kgd1, hits give low values 0.997 | S. cerevisiae deletion strains, locus YIR030C, strain dcg1, hits give low values 0.978 | S. cerevisiae deletion strains, locus YJL092W, strain hpr5, hits give low values 1 | S. cerevisiae deletion strains, locus YJL095W, strain BCK1 (second series), hits give low values 0.985 | S. cerevisiae deletion strains, locus YJL095W, strain BCK1, hits give low values 0.882 | S. cerevisiae deletion strains, locus YJL115W, strain asf1, hits give low values 1.01 | S. cerevisiae deletion strains, locus YJL129C, strain trk1, hits give low values 1.02 | S. cerevisiae deletion strains, locus YJL134W, strain LCB3, hits give low values 0.978 | S. cerevisiae deletion strains, locus YJL154C, strain vps35, hits give low values 1.01 | S. cerevisiae deletion strains, locus YJL164C, strain tpk1, hits give low values 0.977 | S. cerevisiae deletion strains, locus YJL166W, strain qcr8, hits give low values 0.983 | S. cerevisiae deletion strains, locus YJL168C, strain set2, hits give low values 0.983 | S. cerevisiae deletion strains, locus YJL187C, strain SWE1, hits give low values 0.983 | S. cerevisiae deletion strains, locus YJR043C, strain POL32, hits give low values 0.936 | S. cerevisiae deletion strains, locus YJR075W, strain HOC1, hits give low values 0.96 | S. cerevisiae deletion strains, locus YKL068W, hits give low values 0.965 | S. cerevisiae deletion strains, locus YKL160W, strain elf1, hits give low values 0.979 | S. cerevisiae deletion strains, locus YKR001C, strain vps1, hits give low values 0.952 | S. cerevisiae deletion strains, locus YKR026C, strain gcn3, hits give low values 1.01 | S. cerevisiae deletion strains, locus YKR091W, strain srl3, hits give low values 0.992 | S. cerevisiae deletion strains, locus YLL001W, strain dnm1, hits give low values 0.98 | S. cerevisiae deletion strains, locus YLL026W, hits give low values 0.996 | S. cerevisiae deletion strains, locus YLL041C, strain sdh2, hits give low values 1.01 | S. cerevisiae deletion strains, locus YLR027C, strain aat2, hits give low values 0.965 | S. cerevisiae deletion strains, locus YLR102C, strain apc9, hits give low values 0.98 | S. cerevisiae deletion strains, locus YLR221C, strain rsa3, hits give low values 0.957 | S. cerevisiae deletion strains, locus YLR258W, strain gsy2, hits give low values 0.971 | S. cerevisiae deletion strains, locus YLR262C, strain YPT6 (second series), hits give low values 0.949 | S. cerevisiae deletion strains, locus YLR262C, strain YPT6, hits give low values 0.773 | S. cerevisiae deletion strains, locus YLR268W, strain sec22, hits give low values 0.904 | S. cerevisiae deletion strains, locus YLR320W, strain mms22, hits give low values 0.954 | S. cerevisiae deletion strains, locus YLR330W, strain CHS5, hits give low values 0.979 | S. cerevisiae deletion strains, locus YLR342W, strain FKS1 (second series), hits give low values 0.92 | S. cerevisiae deletion strains, locus YLR342W, strain FKS1, hits give low values 0.968 | S. cerevisiae deletion strains, locus YLR357W, strain rsc2, hits give low values 0.957 | S. cerevisiae deletion strains, locus YLR370C, strain arc18, hits give low values 0.983 | S. cerevisiae deletion strains, locus YLR371W, strain rom2, hits give low values 0.973 | S. cerevisiae deletion strains, locus YLR384C, strain iki3, hits give low values 0.975 | S. cerevisiae deletion strains, locus YLR418C, strain cdc73, hits give low values 0.974 | S. cerevisiae deletion strains, locus YML016C, strain PPZ1, hits give low values 0.974 | S. cerevisiae deletion strains, locus YML032C, strain rad52, hits give low values 0.94 | S. cerevisiae deletion strains, locus YML120C, strain ndi1, hits give low values 0.989 | S. cerevisiae deletion strains, locus YML124C, strain tub3, hits give low values 0.992 | S. cerevisiae deletion strains, locus YMR058W, strain fet3, hits give low values 0.986 | S. cerevisiae deletion strains, locus YMR078C, strain ctf18, hits give low values 0.989 | S. cerevisiae deletion strains, locus YMR125W, strain sto1, hits give low values 0.969 | S. cerevisiae deletion strains, locus YMR129W, hits give low values 0.981 | S. cerevisiae deletion strains, locus YMR205C, strain PFK2, hits give low values 0.967 | S. cerevisiae deletion strains, locus YMR223W, strain ubp8, hits give low values 0.957 | S. cerevisiae deletion strains, locus YMR231W, strain pep5, hits give low values 0.993 | S. cerevisiae deletion strains, locus YMR263W, strain SAP30, hits give low values 0.975 | S. cerevisiae deletion strains, locus YMR307W, strain GAS1, hits give low values 1.09 | S. cerevisiae deletion strains, locus YNL067W, strain RPL9B, hits give low values 0.964 | S. cerevisiae deletion strains, locus YNL071W, strain lat1, hits give low values 1 | S. cerevisiae deletion strains, locus YNL153C, strain GIM3, hits give low values 0.928 | S. cerevisiae deletion strains, locus YNL209W, strain ssb2, hits give low values 0.982 | S. cerevisiae deletion strains, locus YNL233W, strain BNI4, hits give low values 0.993 | S. cerevisiae deletion strains, locus YNL248C, strain rpa49, hits give low values 0.91 | S. cerevisiae deletion strains, locus YNL250W, strain rad50, hits give low values 0.966 | S. cerevisiae deletion strains, locus YNL271C, strain bni1, hits give low values 0.987 | S. cerevisiae deletion strains, locus YNL298W, strain CLA4, hits give low values 0.972 | S. cerevisiae deletion strains, locus YNL307C, strain MCK1, hits give low values 0.982 | S. cerevisiae deletion strains, locus YNL322C, strain KRE1 (second series), hits give low values 0.978 | S. cerevisiae deletion strains, locus YNR049C, strain mso1, hits give low values 0.994 | S. cerevisiae deletion strains, locus YNR052C, strain pop2, hits give low values 0.966 | S. cerevisiae deletion strains, locus YOL012C, strain htz1 0.792 | S. cerevisiae deletion strains, locus YOL147C, strain pex11, hits give low values 0.986 | S. cerevisiae deletion strains, locus YOR001W, strain rrp6, hits give low values 0.954 | S. cerevisiae deletion strains, locus YOR061W, strain CKA2, hits give low values 0.932 | S. cerevisiae deletion strains, locus YOR069W, strain VPS5, hits give low values 0.977 | S. cerevisiae deletion strains, locus YOR070C, strain gyp1, hits give low values 0.966 | S. cerevisiae deletion strains, locus YOR080W, strain dia2, hits give low values 0.978 | S. cerevisiae deletion strains, locus YOR083W, strain WHI5, hits give low values 1 | S. cerevisiae deletion strains, locus YOR106W, strain vam3, hits give low values 0.973 | S. cerevisiae deletion strains, locus YOR136W, strain idh2, hits give low values 0.986 | S. cerevisiae deletion strains, locus YOR144C, strain elg1, hits give low values 0.992 | S. cerevisiae deletion strains, locus YOR184W, strain ser1, hits give low values 0.977 | S. cerevisiae deletion strains, locus YOR265W, strain rbl2, hits give low values 0.981 | S. cerevisiae deletion strains, locus YOR270C, strain vph1, hits give low values 0.921 | S. cerevisiae deletion strains, locus YOR290C, strain snf2, hits give low values 0.967 | S. cerevisiae deletion strains, locus YOR316C, strain cot1, hits give low values 0.974 | S. cerevisiae deletion strains, locus YPL051W, strain arl3, hits give low values 0.923 | S. cerevisiae deletion strains, locus YPL078C, strain atp4, hits give low values 0.992 | S. cerevisiae deletion strains, locus YPL106C, strain sse1, hits give low values 0.966 | S. cerevisiae deletion strains, locus YPL240C, strain hsp82, hits give low values 0.995 | S. cerevisiae deletion strains, locus YPL241C, strain CIN2, hits give low values 0.995 | S. cerevisiae deletion strains, locus YPR119W, strain clb2, hits give low values 0.99 | S. cerevisiae deletion strains, locus YPR141C, strain kar3, hits give low values 0.967 | S. cerevisiae deletion strains, locus YPR163C, strain tif3, hits give low values 0.994 | S. cerevisiae deletion strains, locus YPR167C, strain met16, hits give low values 0.976 | S. cerevisiae deletion strains, strain wtn01, hits give low values 0.969 | S. cerevisiae strains, strain wild type, hits give low values 0.965
